26 compounds from PubChem BioAssay (Tox21) can be followed below.

Results filed as inconclusive are left out. Entries that show only a call come without a potency. Calls of active or inactive are those of the source. Unless noted, calls come from the whole dose curve; as a rule, active = well fitted cell-killing curve with a large enough effect in the repeat runs; inconclusive = weak or mixed curves, or effect the other way; inactive = no such curve, though single readings can be large or run the other way.

The first experiment can be described thus: qHTS assay for small molecule agonists of the antioxidant response element (ARE) signaling pathway - cell viability counter screen (AID 743203; calls by dose curve; note: nearly all actives have a fitted effect of over 55% in size). The following applies: ARE-bla HepG2 viability, CellTiter-Glo luminescence, 16 h; series mostly up to 73.3 µM; viability change, negative = cytotoxic: at the top concentration. Put shortly: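 ARE-bla HepG2 cells were plated, rested 5 h at 37C/5% CO2, then exposed to compounds in DMSO for 16 h. Viability was read as CellTiter-Glo luminescence after 30 min at room temperature, in the same wells as the ARE screen.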
A general note: In qHTS, concentration-response curves come from the screen itself.
`CC(C)(C)c1cccc(C(C)(C)C)c1O`: the Potency result was “inactive”. Regarding `C=CCNCC=C`, the Potency entry is “inactive”. Turning to `CCCCCC1C(=O)CCC1CC(=O)OC` (stereo unspecified), the Potency entry is “inactive”.

With `CNC[C@H](O)c1ccc(O)c(O)c1`, the Potency entry was “inactive”. As to `Cc1ccc(S(=O)(=O)O)cc1C`, the Potency result is “inactive”. On the same count and under the same terms, the same measure for `CC1(C)C(C=C(Cl)Cl)C1C(=O)OCc1cccc(Oc2ccccc2)c1` (stereo unspecified): “inactive”; for `Cc1ccc(N)c([N+](=O)[O-])c1`: “inactive”.

The nature of the next experiment: qHTS assay for small molecule activators of the heat shock response signaling pathway - cell viability counter screen (AID 743209). Note: nearly all actives have a fitted effect of over 50% in size. The following applies: HSE-bla HeLa viability, CellTiter-Glo luminescence, 5 h; series mostly up to 62.6 µM; activity change, negative = cytotoxicity: at the top concentration. The method, boiled down: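 HSE-bla HeLa cells plated overnight, then exposed to Tox21 compounds (23 nL in DMSO) for 5 h at 37 C. After the bla reporter read, CellTiter-Glo was added in the same wells and luminescence read after 30 min at room temperature.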
For the compound `O=S1(=O)CCCO1`, the “activity change, negative = cytotoxicity” value was -1.32% (inactive). `CCOC(=O)C(C)Oc1ccc(Oc2cnc3cc(Cl)ccc3n2)cc1` (stereo unspecified): the Potency entry was “inactive”. Regarding `COC(=O)CC(=O)OC`, the Potency entry is “inactive”. For the compound `C=C[Si](OCCOC)(OCCOC)OCCOC`, the Potency entry was “inactive”. Take `CN(C)/N=N/c1nc[nH]c1C(N)=O`: the Potency result was “inactive”. In the case of `c1ccc2c(c1)[nH]c1ccccc12`, the Potency result is “inactive”.

On to `CCCCCCC(C)O` (stereo unspecified), for which the Potency result is “inactive”. In the case of `CCC/C=C/C=O`, the Potency entry is “inactive”. Consider `CCCCCCCCCCCCO`, for which the Potency entry was “inactive”.

As for `CC(C)[N+](C)(CCOC(=O)C1c2ccccc2Oc2ccccc21)C(C)C`, the Potency entry was “inactive”. With `C/C=C/C(=O)N(CC)c1ccccc1C`, the Potency entry was “inactive”. On to `COC(=O)c1ccc(C)cc1`, for which the Potency result is “inactive”. On to `CCc1cccc2c3c([nH]c12)C(CC)(CC(=O)O)OCC3` (stereo unspecified), for which the Potency result was “inactive”. For the compound `CCCCCCCCCCCCCO`, the Potency entry was “inactive”. For the compound `CC(C)=CCO`, the Potency entry is “inactive”. Regarding `CC(=O)Oc1c(C)c(C)c2c(c1C)CC[C@@](C)(CCC[C@H](C)CCC[C@H](C)CCCC(C)C)O2`, the “activity change, negative = cytotoxicity” value is -5.26% (inactive).

In the case of `Cc1ccc(C(C)(C)C)cc1`, the Potency entry is “inactive”. As to `CCO[Si](CCCNC(N)=O)(OCC)OCC`, the Potency entry is “inactive”.

For `OC[C@H]1O[C@@H]2O[C@H]3[C@H](O)[C@@H](O)[C@@H](O[C@H]4[C@H](O)[C@@H](O)[C@@H](O[C@H]5[C@H](O)[C@@H](O)[C@@H](O[C@H]6[C@H](O)[C@@H](O)[C@@H](O[C@H]7[C@H](O)[C@@H](O)[C@@H](O[C@H]1[C@H](O)[C@H]2O)O[C@@H]7CO)O[C@@H]6CO)O[C@@H]5CO)O[C@@H]4CO)O[C@@H]3CO`, the Potency entry was “inactive”.
